From PubChem BioAssay
A selection: hits, their analogues and other compounds. The true share with any hit is near 1.7%.
GLP1R inv ag: qHTS of GLP-1 Receptor Inverse Agonists (Inhibition Mode); 410,000 tested, 1.6% active; AID 624417, 2012; HEK293 GLP-1R CRE-luciferase, luminescence, 24 h; GLP-1R form is constitutively active; Potency, µM (highest dose often 38.3 µM), usual class: inhibitors; Glucagon-like peptide 1 receptor (Homo sapiens), P43220; note: nearly all actives have a fitted effect of over 55% in size
Target sequence (P43220 whole entry, looked up): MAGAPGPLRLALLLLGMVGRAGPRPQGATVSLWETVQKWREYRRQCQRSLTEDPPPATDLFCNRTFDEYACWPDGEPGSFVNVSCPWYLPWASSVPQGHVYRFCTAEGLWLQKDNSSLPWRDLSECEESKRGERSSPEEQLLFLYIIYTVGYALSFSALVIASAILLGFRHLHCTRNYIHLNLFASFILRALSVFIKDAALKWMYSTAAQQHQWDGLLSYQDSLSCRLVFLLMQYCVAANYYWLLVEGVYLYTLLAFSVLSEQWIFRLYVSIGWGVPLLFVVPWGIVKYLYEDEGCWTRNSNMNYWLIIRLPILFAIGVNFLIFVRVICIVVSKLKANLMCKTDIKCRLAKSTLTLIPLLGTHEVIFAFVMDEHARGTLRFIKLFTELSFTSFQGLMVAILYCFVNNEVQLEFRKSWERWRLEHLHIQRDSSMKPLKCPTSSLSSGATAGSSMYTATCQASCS
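Using stably transfected HEK293 (constitutively active GLP-1R, cAMP-luciferase reporter), compounds were incubated 24 hr and luciferase measured by luminescence.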
PTHR1 agonist: qHTS for PTHR1 Agonists: Primary Screen. HEK293 GP2 PTHR1 cells, GloSensor cAMP luminescence, 1 h. Potency, µM (series often up to 115 µM), most hits filed as activators. 410,000 tested, 0.075% active; note: nearly all actives have a fitted effect of over 55% in size
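HEK-293-derived GP2 cells expressing PTHR1 and a GloSensor cAMP reporter, 3,000/well, plated overnight, given luciferin plus IBMX (each 0.5 mM as added) for 1 h at 37 °C, then compound for 1 h at 37 °C. Luminescence was read after 15 min at room temperature.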
GLP1R cytotox: qHTS of GLP-1 Receptor Inverse Agonists: Cytotox Screen | HEK293 cAMP-luciferase reporter cells, luminescence, 24 h | Potency, µM (doses to about 38.3 µM), most hits filed as inhibitors | 410,000 tested, 0.13% active | AID 624418, 2012;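 note: loss of luciferase light is scored as toxicity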
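MLSMR compounds, 24 hr on cells at 37 deg C/5% CO2; luminescence after luciferase reagent (12 min RT). Inhibition counted as the undesired cytotoxic outcome.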
GLP-1R agonist: qHTS of GLP-1 Receptor Agonists. HEK293 GLP-1R CRE-luciferase, luminescence, 4-6 h; cells express a hypersensitive GLP-1R form. Glucagon-like peptide 1 receptor (Homo sapiens), P43220. Potency, µM (highest dose often 45.6 µM), actives largely listed as activators. 380,000 tested, 0.007% active
Each line names hits and unclear results; the compound was inactive in the other large screens. Calls come from the whole dose curve; as a rule, active = well fitted curve in the direction sought with a large enough effect; inconclusive = small, poorly fitted or top-dose-only effect, or another doubt; inactive = no such curve, though single readings can be large; an effect the other way counts as inactive or inconclusive.

O=[N+]([O-])c1ccc(NCCCNS(=O)(=O)c2ccc(Cl)cc2)c(Cl)c1	GLP1R inv ag 11µM
COc1ccc(N2C(=O)C(CC(=O)Nc3ccc(F)cc3)N(CCC3=CCCCC3)C2=O)cc1 (stereo unspecified)	none (no result: GLP-1R agonist)
O=C(O)C(=O)Nc1cccc(C2=NN=N[N]2)c1	none (no result: GLP1R inv ag, PTHR1 agonist, GLP1R cytotox)
CN(c1cccc(NC(=O)CN(c2cccc(Cl)c2)S(=O)(=O)c2ccc(Cl)cc2)c1)S(C)(=O)=O	GLP1R inv ag 7.94µM
CCNC(=O)C1(C)CCN(Cc2cccc(Oc3ccccc3)c2)C1 (stereo unspecified)	none
O=C(CS(=O)(=O)c1ccc(Cl)cc1)Nc1nc2ccc(Br)cc2s1	none (no result: GLP-1R agonist)
CCN(CC)S(=O)(=O)c1ccc2c(c1)N(CC(=O)Nc1c(C)cc(C)cc1C)C(=O)C1CCCN21 (stereo unspecified)	none (no result: GLP-1R agonist)
NS(=O)(=O)c1ccc(NC(=S)N2CCN(Cc3ccc(Cl)c(Cl)c3)CC2)cc1	GLP1R inv ag 8.9µM
COc1ccc(CC(=O)Nc2ccc3nc(Nc4cccc(Cl)c4)cc(C)c3c2)cc1	GLP1R inv ag 7.9µM
CCCCC/C=C/C/C=C/CCCCCCCC(=O)NC(C)c1ccccc1 (stereo unspecified)	none (no result: GLP1R inv ag, PTHR1 agonist, GLP1R cytotox)
Cc1cccc(N(Cc2cc(=O)[nH]c3ccccc23)C(=O)CCl)c1	GLP1R inv ag 2.5µM
CC(Sc1nnc(CN2CCCC2)n1Cc1ccccc1)C(=O)Nc1ccccc1 (stereo unspecified)	GLP1R inv ag 7.94µM
CC(=O)CC/C=C(\C)CC/C=C(/C)CC/C=C(\C)CCC=C(C)C	none (no result: GLP1R inv ag, PTHR1 agonist, GLP1R cytotox)
Cc1ccc(N(Cc2ccccc2)C(=O)c2cc(S(=O)(=O)N3CCOCC3)ccc2C)cc1	GLP1R inv ag inconclusive, GLP1R cytotox inconclusive
CCNc1nc(NC(C)C)nc(SCCOc2ccc(C)cc2)n1	GLP1R inv ag 7.94µM
COc1ccc2oc(-c3ccc(C)c(NC(=O)Cc4ccc(Cl)cc4)c3)nc2c1	none
COc1ccc(CNc2nc3ccccc3n2CCN2CCCCC2)cc1	GLP1R inv ag 10µM, GLP1R cytotox inconclusive
COc1ccc(CN2CCN(CCCCOc3ccc(Cl)cc3)CC2)c(OC)c1OC	GLP1R inv ag 7.94µM
OCC1(Cc2ccccc2)CCN(Cc2cnc(-c3ccc(Cl)cc3)nc2)CC1	GLP1R inv ag inconclusive
CCC(=O)c1ccc(OCC(O)CN(CCc2ccccc2)Cc2ccccc2)cc1 (stereo unspecified)	GLP1R inv ag 8.9µM
CN(C)S(=O)(=O)Oc1ccsc1C(=O)Nc1ccc(Cl)c(Cl)c1	GLP1R inv ag 10µM
CCCCn1cnc2c(c(-c3ccccc3)c(-c3ccccc3)n2Cc2ccco2)c1=N	GLP1R inv ag inconclusive, GLP1R cytotox inconclusive
CCOc1ccc(CC2S/C(=N/N=C/c3ccco3)NC2=O)cc1 (stereo unspecified)	none
COc1ccc2c(c1)CCc1c(C(=O)Nc3c(C)nn(Cc4ccccc4)c3C)noc1-2	GLP1R inv ag inconclusive
COc1ccc(NC(=O)C(=O)NCc2ccco2)c(OC)c1	none (no result: GLP-1R agonist)
Cc1ccccc1CN1C(=O)C(O)(CC(=O)c2cccc(Br)c2)c2ccccc21 (stereo unspecified)	GLP1R inv ag inconclusive (no result: GLP-1R agonist)
CC(Sc1nnc(CN2CCCC2)n1Cc1ccccc1)C(=O)Nc1ccc(F)c(F)c1F (stereo unspecified)	GLP1R inv ag 5.01µM
O=C1CC(N(CCc2ccccc2)C(=S)Nc2ccccc2)C(=O)N1c1ccc(F)cc1 (stereo unspecified)	GLP1R inv ag 4.5µM, GLP1R cytotox inconclusive
COc1cc(/C=C/c2sc3ccccc3[n+]2CCCS(=O)(=O)[O-])ccc1O	GLP1R cytotox 10µM
Cc1ccc(C(=O)OCC(=O)NCc2cccc(Cl)c2)cc1S(=O)(=O)N1CCCCC1	GLP1R inv ag 5µM
C=CCOC(=O)C1=C(C)NC(C)=C(C(=O)OCC=C)C1c1ccco1	GLP1R inv ag 11µM
